Assay outcomes from PubChem.
Shown are actives, neighbours in structure and some others; about 6.6% of the full set was active somewhere.
NR3A LBD binder: binders of NR3A ligand-binding domain, primary screen, biophysical, differential scanning fluorimetry, uHTS | Glutamate receptor ionotropic, NMDA 3A (GRIN3A) ligand-binding domain | NR3A LBD differential scanning fluorimetry, Tm shift; 0% = protein alone, 100% = glycine-bound protein | Tm shift relative to glycine control, % at 25 µM | 340,000 compounds, 2.5% hits | AID 1259313, 2017;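 active means melting temperature shift of at least 10% of the positive control shift, at one fixed dose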
MPTP block: mitochondrial permeability transition pore inhibitors, primary screen, biochemical, isolated mouse mitochondria, absorbance. Ca2+ swelling absorbance, 30 min. inhibition, % at 10 µM. 360,000 compounds, 1.4% hits. AID 602449, 2012;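 active means inhibition of 50% or more, scaled per plate between neutral and stimulator controls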;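 further: 0% = DMSO wells given calcium and 100% = 1 mM EGTA wells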
Beta cell apopt: inhibitors of cytokine-induced beta cell apoptosis, primary screen, luminescence | INS-1E cytokine-induced death, ATP luminescence, 48 h; percent of positive-control rescue, neutral wells zero | protection from apoptosis, % (no concentration beside the values) | 300,000 compounds, 0.8% hits | AID 435005, 2010;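 active means Every replicate reaches about 75%, or at least half do and their mean reaches it too, limit read from the data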;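 further: 0% = cytokine-treated negative control wells and 100% = positive control rescue; higher means more ATP so stronger rescue from cytokine killing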
CSC inhib: cancer stem cell viability inhibitors, primary screen, luminescence. cancer stem cell-like cells viability. inhibition, % at 7.5 µM. 300,000 compounds, 1.1% hits. AID 2717, 2010; in the data active means inhibition above about 75%; tested in HMLE shEcad cells
Mdm2 MdmX PPI: inhibitors of human Mdm2-MdmX association, primary screen, cell-based, luminescence, split luciferase, SaOS-2, uHTS; Protein Mdm4 (Homo sapiens) + E3 ubiquitin-protein ligase Mdm2 (Homo sapiens), …; SaOS-2 split-luciferase Mdm2/MdmX complementation; inhibition, % at 8 µM; 330,000 compounds, 3% hits;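 active means inhibition of at least 50% at 8 µM in the primary screen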
Target sequence (O15151 whole entry, looked up): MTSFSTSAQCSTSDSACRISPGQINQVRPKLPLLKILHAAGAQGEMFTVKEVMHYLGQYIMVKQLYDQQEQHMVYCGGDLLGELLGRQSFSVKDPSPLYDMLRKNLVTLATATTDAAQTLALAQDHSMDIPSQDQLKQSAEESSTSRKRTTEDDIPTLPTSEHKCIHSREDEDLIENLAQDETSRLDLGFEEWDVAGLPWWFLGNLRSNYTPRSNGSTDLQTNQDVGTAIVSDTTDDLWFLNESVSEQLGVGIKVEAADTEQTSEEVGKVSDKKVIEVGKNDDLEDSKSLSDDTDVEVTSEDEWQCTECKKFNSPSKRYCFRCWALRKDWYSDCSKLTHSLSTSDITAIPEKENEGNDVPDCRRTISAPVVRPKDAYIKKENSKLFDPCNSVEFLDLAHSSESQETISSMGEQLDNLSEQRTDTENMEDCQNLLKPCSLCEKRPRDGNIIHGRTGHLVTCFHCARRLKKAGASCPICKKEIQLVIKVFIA
Target sequence (Q00987 whole entry, looked up): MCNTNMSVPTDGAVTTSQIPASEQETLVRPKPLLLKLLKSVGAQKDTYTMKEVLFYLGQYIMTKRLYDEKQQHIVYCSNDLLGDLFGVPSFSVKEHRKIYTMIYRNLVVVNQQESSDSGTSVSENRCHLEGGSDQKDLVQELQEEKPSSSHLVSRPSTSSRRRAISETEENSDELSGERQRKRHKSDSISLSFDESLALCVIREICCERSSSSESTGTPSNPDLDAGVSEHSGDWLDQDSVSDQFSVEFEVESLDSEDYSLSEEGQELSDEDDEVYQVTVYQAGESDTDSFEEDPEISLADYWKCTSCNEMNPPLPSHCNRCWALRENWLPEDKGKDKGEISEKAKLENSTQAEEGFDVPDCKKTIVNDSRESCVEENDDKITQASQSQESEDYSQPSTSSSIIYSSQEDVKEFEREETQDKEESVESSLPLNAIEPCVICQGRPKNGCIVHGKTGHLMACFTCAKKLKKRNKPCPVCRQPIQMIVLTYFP
Gli-Sufu antag: Gli-Sufu pathway antagonists, primary screen, luciferase luminescence, Sufu-KO-LIGHT cells, uHTS; inhibition, % at 5 µM; Sufu-KO-LIGHT fibroblasts, Gli luciferase reporter luminescence; 340,000 compounds, 0.74% hits;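 active means inhibition above about 55%, limit read from the data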;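 further: 0% = DMSO-treated cells and 100% = wells with medium but no cells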
Mdm2 MdmX conf: Mdm2-MdmX complex disruptors, retested hits, confirmation, luminescence, single concentration; AID 489028, 2010; inhibition, % at 8 µM; 10,000 compounds, 55% hits; Mdm2-MdmX binding, luminescent assay; shares compounds with Mdm2 MdmX PPI; in the data active means inhibition above about 40%
FLuc counter: full-length luciferase signal inhibition, confirmation, counter-screen for Mdm2/MdmX interaction inhibitor project, cell-based, single concentration, SaOS-2; AID 504607, 2011; shares compounds with Mdm2 MdmX PPI; 6,200 compounds, 77% hits; inhibition, % at 8 µM; SaOS-2 full-length luciferase counterscreen, luminescence;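 active means mean inhibition at 8 µM reaching about 37%, which flags the compound as non-specific, limit read from the data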;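 further: p53-null SaOS-2 cells with luciferase driven by a doxycycline-inducible promoter; compound on cells about two nights before reading with doxycycline added after day one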
* hit, by the source's call; . = no result given.

SMILES	NR3A LBD binder	MPTP block	Beta cell apopt	CSC inhib	Mdm2 MdmX PPI	Gli-Sufu antag	Mdm2 MdmX conf	FLuc counter
CC(=O)c1c(C)[nH]c(C(=O)OCC(=O)Nc2cc(C)on2)c1C	0	1	.	2	27	13	.	.
COc1ccc(CNC[C@@H](CCCCN(C)Cc2ccc(OC)cc2)N2C[C@H](c3ccccc3)N(CCc3ccc(Cl)c(Cl)c3)C(=O)C2=O)cc1	-25	9	99*	107*	99*	-18	100*	53*
CCCCn1c(/N=C/c2ccc3c(c2)OCO3)nc2ccccc21	7	-1	5	-1	-14	8	.	.
CCOC(=O)c1sc2nc(SC)nc(-c3ccc(Cl)cc3)c2c1N	1	0	16	-9	60*	-13	13	.
CCn1cc(Cl)c(C(=O)N2N=C(c3ccc4ccccc4c3)CC2c2ccccc2O)n1 (centres undefined)	1	5	-9	26	69*	-2	40*	57*
CC1Sc2ccc(S(=O)(=O)CCC(=O)N3CCN(c4cccc(Cl)c4)CC3)cc2NC1=O (centres undefined)	-1	0	13	-6	22	8	.	.
O=C(COc1ccc(C(=O)c2ccccc2)cc1)NCc1ccc(F)cc1	-1	3	0	0	63*	-1	67*	76*
CN1CCN(Cc2c(O)ccc3cc(Br)ccc23)CC1	2	.	3	-36	51*	7	8	.
O=C(Cn1cc([N+](=O)[O-])ccc1=O)NC1CCCCC1	1	0	1	.	-26	-3	.	.
O=C(C1CC(=O)N(c2ccc3c(c2)OCCO3)C1)N1CCN(S(=O)(=O)c2ccccc2F)CC1 (centres undefined)	2	-2	.	.	.	4	.	.
COc1ccccc1NC(=S)N(Cc1ccco1)Cc1cc2cc(C)c(C)cc2[nH]c1=O	10	0	9	-11	59*	7	54*	56*
Oc1cc(Nc2cccnc2)cc2cccnc12	-3	1	9	.	66*	8	12	.
CCc1ccc(S(=O)(=O)/N=C2\C=C(Nc3cccc(C(=O)O)c3)C(=O)c3ccccc32)cc1	2	9	52	.	31	-18	.	.
CSc1cccc(N2CC(C(=O)N(CC(C)C)c3c(N)n(Cc4ccccc4)c(=O)[nH]c3=O)CC2=O)c1 (centres undefined)	-2	-2	.	-14	-3	-6	.	.
COc1ccccc1NC(=O)C(C)OC(=O)CCNS(=O)(=O)c1cccc(C(F)(F)F)c1 (centres undefined)	-2	0	-4	.	25	-1	.	.
CCc1ccc2nc(N(CCCN(C)C)C(=O)c3ccc(C(=O)c4ccccc4)cc3)sc2c1	2	2	2	24	74*	12	21	.
O=C(N/N=C/c1cccs1)c1ccc2ccccc2c1	9	-1	3	3	25	-38	.	.
CN1C(=O)CC(C(=O)O)SC1=Nc1cc(Cl)cc(Cl)c1 (centres undefined)	3	1	-9	-3	25	5	.	.
CCCCCn1c(=S)[nH]c2ncccc2c1=O	-1	2	1	-2	32	-24	.	.
c1ccc(C2(CN3CCNC[C@H]3Cc3cccc4ccccc34)CC2)cc1	-1	0	-3	15	53*	-5	38	91*
CC(C)c1ccc(NC(=O)C2CCN(c3ncnc4c3nc3n4CCCCC3)CC2)cc1	1	2	16	-14	72*	42	30	.
O=C(CN(c1cccc(C(F)(F)F)c1)S(=O)(=O)c1ccc(Cl)c([N+](=O)[O-])c1)NCc1ccccc1	-9	1	-8	85*	82*	-14	40*	59*
